Our source for the outcome and AC50 values is PubChem BioAssay (EPA / NIEHS).

One may read the AC50 as the midpoint of the concentration-response curve, whichever way the signal moves.

The structures appear in SMILES notation. Records with an inconclusive call do not appear. Active and inactive are the calls of the source. How the source made its calls, unless noted: active means hit-call score of the fitted dose curve at least 0.9, where 1 is the maximum; inactive means score below 0.9.

The target of assay [1] is Paired box protein Pax-6 (Homo sapiens) (UniProt P26367). As to the kind of experiment: ATG_Pax6_CIS: Attagene CIS-FACTORIAL HepG2 Assay for human Paired Box 6 (PAX6) (AID 2282956). The conditions noted are these: HepG2 CIS-FACTORIAL PAX6 reporter transcription, RNA readout; actives raise or lower the signal. In a few lines:
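Transient MRTU transfection of HepG2 → compound exposure 24 h → TriZol RNA, oligo(dT) RT → PCR, 6-FAM primer extension, HpaI cut → capillary electrophoresis; activity fitted both directions against DMSO.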

The nature of assay [2]: ATG_PXRE_CIS: Attagene CIS-FACTORIAL HepG2 Assay for human Pregnane X Receptor Element (PXRE) (AID 2282957). Particulars: HepG2 Attagene CIS-FACTORIAL PXRE reporter, mRNA; actives raise or lower the signal. In a few lines: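 HepG2 cells transiently transfected with cis-regulated multiple reporter transcription units; endogenous factor activity measured as reporter mRNA 24 h after dosing. RT-PCR, fluorescent primer extension, HpaI digestion, capillary electrophoresis; bidirectional fit versus DMSO baseline.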

Assay [3] can be described thus: ATG_PPRE_CIS: Attagene CIS-FACTORIAL HepG2 Assay for human Peroxisome Proliferator-activated Response Element (PPRE) (AID 2282958). Particulars: HepG2 PPRE cis-element reporter, Attagene transcription factor profiling; actives raise or lower the signal. In a few lines: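 HepG2 cells are transiently transfected with multiplexed cis-promoter reporter units to report endogenous PPAR activity. After 24 h dosing, reporter mRNA is read by RT-PCR and capillary electrophoresis. Fitting is bidirectional against DMSO.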

Assay [4] is described as follows: ATG_RORE_CIS: Attagene CIS-FACTORIAL HepG2 Assay for human RAR-related Orphan Receptor Element (RORE) (AID 2282959). Particulars: HepG2 Attagene cis-factorial RORE reporter, mRNA; actives raise or lower the signal. In a few lines: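 HepG2 cells carrying transiently transfected cis-regulated reporter units; RORE-driven reporter mRNA quantified 24 h post-dosing by RT-PCR, 6-FAM primer extension, HpaI digestion and capillary electrophoresis. Bidirectional fit versus DMSO.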

Assay [5] in a line: ATG_Sox_CIS: Attagene CIS-FACTORIAL HepG2 Assay for human SRY-box transcription factor (SOX) (AID 2282960). Particulars: HepG2 Attagene cis-factorial SOX reporter, mRNA; actives raise or lower the signal. In a few lines:
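HepG2 cells transiently transfected with multiple cis-regulated reporter units, then dosed for 24 h. Reporter mRNA quantified by RT-PCR, fluorescent labelling, HpaI digestion and capillary electrophoresis; bidirectional fit versus DMSO.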

In assay [6] the target is Transcription factor Sp1 (Homo sapiens) (UniProt P08047). Nature of the assay: ATG_Sp1_CIS: Attagene CIS-FACTORIAL HepG2 Assay for human Specificity Protein 1 (Sp1) (AID 2282961). Particulars: HepG2 Sp1 cis-reporter transcription, actives raise or lower the signal. In a few lines:
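HepG2 cells transiently transfected with multiplexed cis-regulated reporter constructs, chemical exposure 24 h. Reporter mRNA quantified by RT-PCR with capillary electrophoresis; bidirectional fit relative to DMSO.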

The target of assay [7] is Signal transducer and activator of transcription 3 (Homo sapiens) (UniProt P40763). As to the kind of experiment: ATG_STAT3_CIS: Attagene CIS-FACTORIAL HepG2 Assay for human Signal Transducer and Activator of Transcription 3 (STAT3) (AID 2282963). Particulars: HepG2, Attagene cis-factorial STAT3 reporter transcription; actives raise or lower the signal. In a few lines:
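Transcript-level reporter assay. HepG2 transient MRTU transfection, 24 h exposure, fluorescence detection after RT-PCR and CE; DMSO baseline.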

A short description of assay [8]: ATG_TA_CIS: Attagene CIS-FACTORIAL HepG2 Assay for human TA Basal Promoter (AID 2282964). The conditions noted are these: HepG2 Attagene CIS-factorial TA basal promoter reporter; actives raise or lower the signal. In a few lines: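 HepG2 cells transiently transfected with multiple reporter units under cis promoter elements, reporting endogenous transcription factor activity; this endpoint tracks the TA basal promoter as background control. Reporter mRNA after 24 h dosing measured by RT-PCR/capillary electrophoresis; bidirectional fits versus DMSO.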

The nature of assay [9]: ATG_TCF_b_cat_CIS: Attagene CIS-FACTORIAL HepG2 Assay for human T-Cell-Factor with beta-catenin (TCF/b-cat) (AID 2282965). Particulars: HepG2 TCF/beta-catenin cis-reporter transcription, actives raise or lower the signal. In a few lines:
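HepG2 cells transiently transfected with multiple cis-promoter-regulated reporter transcription units, so endogenous transcription factor activity is measured. Reporter mRNA read 24 hours after dosing by RT-PCR, fluorescent labelling and capillary electrophoresis; bidirectional fitting against DMSO.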

Assay [10] is described as follows: ATG_TAL_CIS: Attagene CIS-FACTORIAL HepG2 Assay for human TAL Basal Promoter (AID 2282966).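 Further: background control endpoint measuring basal TAL promoter reporter mRNA not a specific factor.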 The conditions noted are these: HepG2 Attagene cis-factorial TAL promoter reporter; actives raise or lower the signal. In a few lines:
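HepG2 cells were transiently transfected with promoter-driven multiplexed reporter units and dosed for 24 h. Reporter mRNA was measured by RT-PCR with capillary electrophoresis fluorescence; bidirectional fits used DMSO as baseline, serving as a background control.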

The nature of assay [11]: ATG_TGFb_CIS: Attagene CIS-FACTORIAL HepG2 Assay for human Transforming Growth Factor (TGF) (AID 2282967). The conditions noted are these: HepG2 Attagene CIS TGFb reporter, mRNA transcription; actives raise or lower the signal. In a few lines:
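HepG2 cells transiently transfected with cis-promoter-driven multiple reporter units measure endogenous TF activity; reporter mRNA quantified at 24 h by RT-PCR, FAM labeling, HpaI digestion and capillary electrophoresis. Bidirectional fit vs DMSO.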

A short description of assay [12]: ATG_VDRE_CIS: Attagene CIS-FACTORIAL HepG2 Assay for human Vitamin D Receptor Element (VDRE) (AID 2282968). The conditions noted are these: HepG2 VDRE cis-reporter transcription, actives raise or lower the signal. In a few lines: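 RT-PCR/CE readout of reporter mRNA; HepG2, transient transfection, 24 h dosing; DMSO baseline; bidirectional analysis.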
For assay [13], the target named is Nuclear receptor subfamily 1 group I member 3 (Homo sapiens) (UniProt Q14994). Nature of the assay: ATG_CAR_TRANS: Attagene TRANS-FACTORIAL HepG2 Assay for human Constitutive Androstane Receptor (CAR) (AID 2282969; active means hit-call score of the fitted dose curve at least 0.9, where 1 is the maximum;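 further: activators raise reporter mRNA above DMSO so AC50 marks induction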). Particulars: HepG2 Attagene TRANS-FACTORIAL CAR reporter. In a few lines: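 HepG2 cells transiently transfected with multiplexed GAL4-UAS reporter units expressing chimeric NR-Gal4 proteins; compound exposure 24 h. Reporter mRNA measured by RT-PCR, 6-FAM labelling, HpaI digestion and capillary electrophoresis; gain-of-signal fitted against DMSO baseline.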

A short description of assay [14]: ATG_M_19_TRANS: Attagene TRANS-FACTORIAL HepG2 Assay for M19 Transcription Factor (Internal Marker) (AID 2282974; active means hit-call score of the fitted dose curve at least 0.9, where 1 is the maximum). The conditions noted are these: HepG2 Attagene TRANS-FACTORIAL M19 internal marker reporter. In a few lines: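 HepG2 transiently transfected with GAL4-UAS multiplex reporter constructs, exposed 24 h; reporter RNA quantified by RT-PCR, 6-FAM labeling, HpaI digestion and capillary electrophoresis; internal background marker fitted upward versus DMSO.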

Assay [15] can be described thus: ATG_SREBP_CIS: Attagene CIS-FACTORIAL HepG2 Assay for human Sterol Regulatory Element Binding (SREBP) (AID 2282962). The conditions noted are these: HepG2 Attagene cis-factorial SREBP reporter, mRNA; actives raise or lower the signal. In a few lines:
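Transfected HepG2 (cis-regulated reporter library, endogenous TFs) → compound 24 h → total RNA → oligo(dT) RT → reporter-specific PCR → FAM primer extension, HpaI cut → CE fluorescence. Fit bidirectional vs DMSO.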

For assay [16], the target named is Steroid hormone receptor ERR1 (Homo sapiens) (UniProt P11474). As to the kind of experiment: ATG_ERRa_TRANS: Attagene TRANS-FACTORIAL HepG2 Assay for human Estrogen-Related Receptor alpha (ERRa) (AID 2282971; active means hit-call score of the fitted dose curve at least 0.9, where 1 is the maximum). Particulars: HepG2 Attagene TRANS reporter, ERRa transactivation. The method, boiled down:
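HepG2 cells transiently transfected with multiplexed GAL4-UAS reporter units reading chimeric ERRa-Gal4 activity; 24 h compound exposure. Reporter mRNA measured by RT-PCR, 6-FAM labelling, HpaI digest and capillary electrophoresis; gain of signal fitted versus DMSO baseline.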

Assay [17] concerns the target X-box-binding protein 1 (Homo sapiens) (UniProt P17861). Nature of the assay: ATG_Xbp1_CIS: Attagene CIS-FACTORIAL HepG2 Assay for human X-box Binding Protein 1 (XBP1) (AID 2282972). Particulars: HepG2 XBP1 cis-element reporter, Attagene multiplex; actives raise or lower the signal. The method, boiled down: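 HepG2, transient MRTU transfection (cis-promoter driven), 24 h compound exposure. Total RNA → oligo(dT) RT → PCR → 6-FAM labeling → HpaI cut → CE. Bidirectional fit vs DMSO.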

The nature of assay [18]: ATG_GAL4_TRANS: Attagene TRANS-FACTORIAL HepG2 Assay for GAL4 (Internal Marker) (AID 2282976; active means hit-call score of the fitted dose curve at least 0.9, where 1 is the maximum). Particulars: HepG2 Attagene TRANS GAL4 internal marker reporter. The method, boiled down: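 HepG2 cells transiently transfected with multiplexed GAL4-UAS reporter constructs were dosed for 24 h. Reporter mRNA was measured by RT-PCR, 6-FAM primer extension, HpaI digestion and capillary electrophoresis, and gain of signal was fitted relative to DMSO.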

Assay [19] concerns the target Estrogen-related receptor gamma (Homo sapiens) (UniProt P62508). Nature of the assay: ATG_ERRg_TRANS: Attagene TRANS-FACTORIAL HepG2 Assay for human Estrogen-Related Receptor gamma (ERRg) (AID 2282977; active means hit-call score of the fitted dose curve at least 0.9, where 1 is the maximum;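 further: hits increase reporter signal over DMSO so potencies reflect activators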). Particulars: HepG2 Attagene TRANS reporter, ERRg transactivation. In a few lines: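 HepG2 cells transiently transfected with multiplexed GAL4-UAS reporter units driven by chimeric NR-Gal4 proteins; 24 h exposure. Reporter mRNA quantified by RT-PCR, fluorescent labelling, HpaI digestion and capillary electrophoresis; gain of signal vs DMSO.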

Assay [20] deals with Estrogen receptor (Homo sapiens) (UniProt P03372). As to the kind of experiment: ATG_ERa_TRANS: Attagene TRANS-FACTORIAL HepG2 Assay for human Estrogen Receptor alpha (ERa) (AID 2282970; active means hit-call score of the fitted dose curve at least 0.9, where 1 is the maximum). The conditions noted are these: HepG2 Attagene TRANS ERa GAL4 reporter, mRNA. In a few lines: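 HepG2 cells transiently transfected with multiplexed GAL4-UAS reporter units; ERa activity read via exogenous chimeric NR-Gal4 protein. After 24 hour compound exposure, reporter mRNA measured by RT-PCR with 6-FAM labelling and capillary electrophoresis; gain-of-signal fitted relative to DMSO.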
Estrogen receptor (Homo sapiens), sequence (P03372 whole entry, looked up, the tested form may be a part): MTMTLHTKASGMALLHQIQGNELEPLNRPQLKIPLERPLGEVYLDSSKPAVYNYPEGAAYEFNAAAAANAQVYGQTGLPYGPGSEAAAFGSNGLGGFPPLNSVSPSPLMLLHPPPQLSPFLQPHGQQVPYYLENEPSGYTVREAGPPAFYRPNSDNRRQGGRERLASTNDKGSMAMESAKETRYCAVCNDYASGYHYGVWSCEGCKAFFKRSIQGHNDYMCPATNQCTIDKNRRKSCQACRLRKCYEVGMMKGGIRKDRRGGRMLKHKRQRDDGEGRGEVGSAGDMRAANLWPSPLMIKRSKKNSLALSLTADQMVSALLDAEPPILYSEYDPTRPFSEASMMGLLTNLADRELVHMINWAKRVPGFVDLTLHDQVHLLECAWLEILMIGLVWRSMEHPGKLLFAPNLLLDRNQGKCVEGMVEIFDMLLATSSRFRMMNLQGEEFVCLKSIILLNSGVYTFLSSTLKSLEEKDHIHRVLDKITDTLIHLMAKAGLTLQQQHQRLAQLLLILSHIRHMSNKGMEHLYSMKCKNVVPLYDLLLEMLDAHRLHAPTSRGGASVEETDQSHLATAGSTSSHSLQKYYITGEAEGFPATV

Nuclear receptor subfamily 1 group I member 3 (Homo sapiens), sequence (Q14994 whole entry, looked up, the tested form may be a part): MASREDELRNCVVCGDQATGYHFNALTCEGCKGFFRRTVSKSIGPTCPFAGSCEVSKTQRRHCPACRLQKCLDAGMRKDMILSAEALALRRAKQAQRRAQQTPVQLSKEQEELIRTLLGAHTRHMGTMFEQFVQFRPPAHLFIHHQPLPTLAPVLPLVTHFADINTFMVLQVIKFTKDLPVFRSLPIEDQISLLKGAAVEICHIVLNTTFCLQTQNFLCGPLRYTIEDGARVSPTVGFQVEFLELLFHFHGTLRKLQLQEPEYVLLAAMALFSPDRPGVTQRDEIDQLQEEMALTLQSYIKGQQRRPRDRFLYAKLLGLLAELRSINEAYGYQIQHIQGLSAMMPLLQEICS
Paired box protein Pax-6 (Homo sapiens), sequence (P26367 whole entry, looked up): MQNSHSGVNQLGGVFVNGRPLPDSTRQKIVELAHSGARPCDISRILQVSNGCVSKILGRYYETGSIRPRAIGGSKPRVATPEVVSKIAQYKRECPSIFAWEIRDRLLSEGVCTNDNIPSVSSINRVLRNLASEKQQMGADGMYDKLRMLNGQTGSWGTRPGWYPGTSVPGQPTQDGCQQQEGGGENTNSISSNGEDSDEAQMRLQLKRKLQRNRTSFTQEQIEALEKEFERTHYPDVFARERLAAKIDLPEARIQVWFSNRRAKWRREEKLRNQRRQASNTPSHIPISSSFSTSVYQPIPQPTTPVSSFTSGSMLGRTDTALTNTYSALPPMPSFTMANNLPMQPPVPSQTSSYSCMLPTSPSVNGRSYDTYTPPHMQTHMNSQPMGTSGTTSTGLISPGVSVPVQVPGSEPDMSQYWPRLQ
Signal transducer and activator of transcription 3 (Homo sapiens), sequence (P40763 whole entry, looked up): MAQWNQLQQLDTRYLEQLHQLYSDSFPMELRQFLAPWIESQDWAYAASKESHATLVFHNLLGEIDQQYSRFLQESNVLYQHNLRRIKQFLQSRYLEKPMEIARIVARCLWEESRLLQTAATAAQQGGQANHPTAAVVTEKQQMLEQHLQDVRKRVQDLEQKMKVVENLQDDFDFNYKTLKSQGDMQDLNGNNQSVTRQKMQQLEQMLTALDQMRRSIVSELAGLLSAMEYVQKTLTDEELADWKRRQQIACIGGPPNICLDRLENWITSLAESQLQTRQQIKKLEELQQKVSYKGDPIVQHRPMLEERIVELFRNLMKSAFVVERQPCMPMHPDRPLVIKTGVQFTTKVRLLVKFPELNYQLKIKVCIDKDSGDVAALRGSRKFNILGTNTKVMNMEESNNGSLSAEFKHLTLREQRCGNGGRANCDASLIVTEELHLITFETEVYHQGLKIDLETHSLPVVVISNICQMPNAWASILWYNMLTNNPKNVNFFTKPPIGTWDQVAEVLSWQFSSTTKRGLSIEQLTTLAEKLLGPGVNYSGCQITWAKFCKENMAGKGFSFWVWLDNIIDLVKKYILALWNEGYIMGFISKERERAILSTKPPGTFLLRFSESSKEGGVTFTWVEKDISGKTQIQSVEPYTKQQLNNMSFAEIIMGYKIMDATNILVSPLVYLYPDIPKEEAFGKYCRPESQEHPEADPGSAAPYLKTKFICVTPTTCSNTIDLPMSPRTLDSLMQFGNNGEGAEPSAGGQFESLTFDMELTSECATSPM
X-box-binding protein 1 (Homo sapiens), sequence (P17861 whole entry, looked up): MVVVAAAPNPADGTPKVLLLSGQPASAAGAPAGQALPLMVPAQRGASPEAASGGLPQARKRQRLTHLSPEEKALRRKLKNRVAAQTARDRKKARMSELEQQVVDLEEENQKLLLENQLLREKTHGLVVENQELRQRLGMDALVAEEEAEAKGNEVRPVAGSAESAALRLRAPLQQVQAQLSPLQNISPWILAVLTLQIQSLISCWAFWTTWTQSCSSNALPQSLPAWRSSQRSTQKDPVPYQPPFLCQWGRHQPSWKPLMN
Transcription factor Sp1 (Homo sapiens), sequence (P08047 whole entry, looked up): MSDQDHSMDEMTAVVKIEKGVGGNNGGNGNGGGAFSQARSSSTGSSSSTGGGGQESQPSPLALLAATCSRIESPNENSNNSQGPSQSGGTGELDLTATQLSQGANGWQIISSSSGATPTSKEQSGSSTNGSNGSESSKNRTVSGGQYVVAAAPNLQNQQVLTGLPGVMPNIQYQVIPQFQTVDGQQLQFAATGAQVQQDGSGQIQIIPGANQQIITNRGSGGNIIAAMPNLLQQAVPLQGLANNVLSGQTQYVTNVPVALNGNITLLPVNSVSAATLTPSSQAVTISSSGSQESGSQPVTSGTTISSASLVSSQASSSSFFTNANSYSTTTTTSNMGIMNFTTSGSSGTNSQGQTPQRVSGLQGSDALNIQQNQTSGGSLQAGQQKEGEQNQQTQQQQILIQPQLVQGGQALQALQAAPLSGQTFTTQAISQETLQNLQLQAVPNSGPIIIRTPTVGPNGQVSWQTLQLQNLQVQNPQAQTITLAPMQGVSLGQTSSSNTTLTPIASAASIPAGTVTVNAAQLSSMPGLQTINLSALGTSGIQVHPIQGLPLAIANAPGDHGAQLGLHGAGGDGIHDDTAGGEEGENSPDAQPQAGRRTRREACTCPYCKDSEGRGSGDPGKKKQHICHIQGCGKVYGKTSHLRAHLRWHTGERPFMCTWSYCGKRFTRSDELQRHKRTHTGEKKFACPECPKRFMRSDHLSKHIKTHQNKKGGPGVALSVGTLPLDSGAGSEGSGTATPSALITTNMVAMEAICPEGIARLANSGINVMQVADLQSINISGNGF
Steroid hormone receptor ERR1 (Homo sapiens), sequence (P11474 whole entry, looked up, the tested form may be a part): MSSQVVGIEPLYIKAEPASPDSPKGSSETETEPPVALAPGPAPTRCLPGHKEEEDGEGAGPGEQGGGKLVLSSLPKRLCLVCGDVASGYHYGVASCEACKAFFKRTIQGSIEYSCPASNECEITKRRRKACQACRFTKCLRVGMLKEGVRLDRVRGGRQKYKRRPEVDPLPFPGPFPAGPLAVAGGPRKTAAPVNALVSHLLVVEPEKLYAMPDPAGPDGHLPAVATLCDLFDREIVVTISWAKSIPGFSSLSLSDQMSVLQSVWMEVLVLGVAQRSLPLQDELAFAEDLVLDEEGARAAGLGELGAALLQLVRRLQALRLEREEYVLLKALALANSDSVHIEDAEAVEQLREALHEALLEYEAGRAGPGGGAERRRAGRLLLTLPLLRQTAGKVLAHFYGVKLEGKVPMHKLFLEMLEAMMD
Estrogen-related receptor gamma (Homo sapiens), sequence (P62508 whole entry, looked up, the tested form may be a part): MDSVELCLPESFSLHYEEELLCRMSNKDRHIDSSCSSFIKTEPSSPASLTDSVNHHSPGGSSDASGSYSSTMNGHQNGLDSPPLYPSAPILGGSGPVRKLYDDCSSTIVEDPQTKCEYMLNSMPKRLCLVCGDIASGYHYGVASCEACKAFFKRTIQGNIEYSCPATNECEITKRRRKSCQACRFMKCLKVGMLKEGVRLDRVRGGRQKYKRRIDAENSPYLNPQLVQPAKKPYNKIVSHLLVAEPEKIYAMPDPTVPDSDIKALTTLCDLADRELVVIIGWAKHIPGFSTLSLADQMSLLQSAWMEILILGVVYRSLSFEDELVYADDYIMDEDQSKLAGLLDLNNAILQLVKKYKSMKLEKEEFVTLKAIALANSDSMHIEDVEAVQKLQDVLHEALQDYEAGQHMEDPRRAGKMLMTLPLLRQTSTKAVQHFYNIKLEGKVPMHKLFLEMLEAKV

In the case of `COc1cccc(OC)c1`, the outcome in assay [1], in assay [2], in [3], in assay [4], in assay [5] and in assay [6] was inactive. For the same compound, the compound was classed as inactive in [7], in assay [8], in [9], in assay [10], in [11] and in assay [12]. Moreover, the compound was classed as inactive in assay [13] and in assay [14].
In the case of `CCCC(=O)OCCC(C)CCC=C(C)C` (stereo not given), the compound was classed as inactive in assay [1], in assay [3], in [4], in assay [5], in assay [15] and in assay [7]. Further, the compound was called inactive in assay [8], in assay [9], in [10], in assay [11], in [12] and in [13]. Also, the result in [16], in assay [17], in [14], in assay [18] and in [19] was inactive. In addition, the concentration at half-maximal activity (AC50) in assay [2] is 56.1 µM (active).
Take `Clc1sc(Cl)c(Cl)c1Cl`: the outcome in assay [1], in assay [2], in assay [3], in assay [4], in assay [5] and in [6] was inactive. The result in assay [15], in assay [7], in assay [8], in [9], in [10] and in assay [12] was inactive. Further, the compound was called inactive in [13], in [20], in [17] and in assay [18].
Regarding `c1ccc2sc(SN(C3CCCCC3)C3CCCCC3)nc2c1`, the call in [1], in [3], in assay [4], in assay [5], in [6] and in [15] was inactive. The compound was called inactive in assay [7], in assay [9], in assay [10], in assay [13] and in assay [14]. The AC50 was 0.698 µM (active) in assay [2] and 0.335 µM (active) in assay [11].
`N#Cc1ccc(CC(=NNC(=O)Nc2ccc(OC(F)(F)F)cc2)c2cccc(C(F)(F)F)c2)cc1`: the outcome in assay [1], in assay [2], in [3], in assay [4], in [5] and in assay [6] was inactive. The compound was called inactive in assay [7], in assay [8], in assay [9], in assay [10], in assay [11] and in assay [12]. The compound was called inactive in [13], in assay [14] and in [18].
With `O=C1CCCCCCCCCCOCCCCO1`, the compound was called inactive in assay [1], in assay [3], in assay [4], in assay [5], in assay [6] and in [7]. Also, the compound was classed as inactive in assay [8], in assay [9], in [10], in [11], in [13] and in [17]. In assay [14], the compound was classed as inactive. Also, the AC50 in assay [2] was 26.6 µM (active).
